Screening results from PubChem BioAssay.
T cruzi growth-1 = inhibitors of T. cruzi proliferation | T. cruzi beta-gal in NIH3T3, GalScreen luminescence, 90 h | inhibition, % at 8.34 µM | 5.9% of 77,000 active | AID 624255;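 active = mean inhibition above about 93%, with at least 55% of replicates each passing it, limit read from the data, passing the limit was not always enough; inconclusive = only one of those two conditions holds; inactive = neither condition holds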
Pf Dd2 inh = blocks growth of Plasmodium falciparum Dd2 parasites; activity change, % at 10 µM; 2.3% of 94,000 active; AID 1159554; P. falciparum Dd2 growth, SYBR Green, 72 h; active compounds read low; in the data active = activity change below about -80%; inconclusive = no clear call, values can overlap the other calls
C diff HTS = inhibitors of Clostridium difficile growth. 0.25% of 86,000 active. Clostridium difficile clinical isolate growth, OD600, 24 h; active compounds read low. AID 1259249. growth activity, negative = inhibition, % at 16 µg/mL (by protocol);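 active = mean growth activity at or below -80% and every replicate also at or below -80%; inconclusive = mean at or below -80% but some replicate above -80%; inactive = mean growth activity above -80%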
T cruzi growth-2 = inhibitors of T. cruzi proliferation; shares compounds with T cruzi growth-1; T. cruzi beta-gal in NIH3T3, GalScreen luminescence, 90 h; inhibition, % at 8.35 µM; 72% of 5,600 active; AID 651739;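 active = mean replicate inhibition above about 95% and at least 55% of replicates individually reaching it, limit read from the data; inconclusive = only one of the two criteria is met; inactive = neither criterion is met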
T cruzi growth-3 = Trypanosoma cruzi proliferation inhibition; 21% of 5,600 active; shares compounds with T cruzi growth-1; T. cruzi beta-gal in NIH3T3, GalScreen luminescence, 90 h; inhibition, % at 2.09 µM;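 active = mean inhibition above about 95%, with at least 55% of replicates also reaching it, limit read from the data; inconclusive = meets just one of the two conditions; inactive = meets neither condition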
3T3 cytotox = kills mouse NIH/3T3 fibroblasts. 14% of 5,600 active. shares compounds with T cruzi growth-1. NIH/3T3 viability, CellTiter-Glo ATP luminescence, 90 h. AID 651742. cytotoxicity (signal decrease), % at 8.35 µM;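 active = mean signal decrease across replicates above about 35% based on untreated-well scatter, with enough replicates individually passing, limit read from the data; inconclusive = no rule stated though some were filed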
NIH3T3 tox 2 = NIH/3T3 (mouse) viability loss; 56% of 5,600 active; AID 651744; NIH/3T3 viability, CellTiter-Glo ATP luminescence, 90 h; shares compounds with T cruzi growth-1; inhibition, % at 24.9 µM;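 active = mean loss of cell viability signal at or above a set limit, and enough replicates individually reaching it; inconclusive = meets only the mean limit or only the replicate share; inactive = meets neither condition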
Of the large screens only hits and unclear results are named; the others gave an inactive call (follow-up assays come after a bar, where shown). Compounds with a hit are over-represented: about 6.7% of the library has one in this group of screens.

C[C@H]1CCCCO[C@@H](CN(C)Cc2ccc(C(F)(F)F)cc2)[C@@H](C)CN([C@@H](C)CO)C(=O)c2cc(NC(=O)CCC(F)(F)F)ccc2O1	none
O=C(c1ccc(F)cc1)N1CC(=O)N2[C@H](CO)[C@@H](c3ccc(-c4ccccc4)cc3)[C@H]2C1	none (no result: T cruzi growth-1)
Cc1ccc(S(=O)(=O)Nc2ccc3c(c2)C(=O)N([C@H](C)CO)C[C@@H](C)[C@@H](CN(C)S(=O)(=O)c2ccc(Cl)cc2)OCCCC[C@@H](C)O3)cc1	T cruzi growth-1 119, Pf Dd2 inh -85 | T cruzi growth-2 103 | T cruzi growth-3 115 | 3T3 cytotox inactive | NIH3T3 tox 2 inactive
COc1cccc(S(=O)(=O)N(C)C[C@@H]2Oc3ncc(C#CC(C)C)cc3C(=O)N([C@@H](C)CO)C[C@H]2C)c1	none
COc1ccc(NC(=O)N(C)C[C@@H]2OCCCC[C@H](C)Oc3ccc(NS(=O)(=O)c4ccc(F)cc4)cc3C(=O)N([C@H](C)CO)C[C@H]2C)cc1	none (no result: T cruzi growth-1)
C[C@@H]1CN([C@H](C)CO)C(=O)Cc2cc(NC(=O)Nc3cccc4ccccc34)ccc2O[C@@H]1CN(C)Cc1ccc(Cl)c(Cl)c1	T cruzi growth-1 inconclusive | T cruzi growth-2 107.8 | T cruzi growth-3 107.5 | 3T3 cytotox 44.4 | NIH3T3 tox 2 inactive
COc1ccc(NC(=O)N2CCCCN3[C@@H](CO)[C@H](c4ccc(-c5ccccc5C)cc4)[C@@H]3C2)cc1	T cruzi growth-1 102 | T cruzi growth-2 101 | T cruzi growth-3 inactive | 3T3 cytotox inactive | NIH3T3 tox 2 104
CN1[C@@H]2c3ccc(-c4cccc(F)c4)c(=O)n3C[C@H]1[C@H](CO)[C@H]2C(=O)N1CCCCC1	none
C[C@H](CO)N1C[C@H](C)[C@H](CN(C)C(=O)Nc2cccc3ccccc23)Oc2ccc(NS(=O)(=O)c3ccc(Cl)cc3)cc2CC1=O	none
Cc1cc(C(=O)Nc2cccc3c2O[C@@H](CN(C)C(=O)Nc2ccccc2)[C@@H](C)CN([C@H](C)CO)C3=O)n(C)n1	none
C[C@H](CO)N1C[C@H](C)[C@@H](CN(C)Cc2cncnc2)Oc2cc(-c3ccncc3)ccc2S1(=O)=O	T cruzi growth-1 101 | T cruzi growth-2 104 | T cruzi growth-3 inconclusive | 3T3 cytotox inactive | NIH3T3 tox 2 41
C[C@H]1CN([C@@H](C)CO)S(=O)(=O)c2ccc(C#Cc3ccccn3)cc2O[C@H]1CN(C)Cc1ccc(F)cc1	T cruzi growth-1 116.2 | T cruzi growth-2 102.9 | T cruzi growth-3 inactive | 3T3 cytotox inactive | NIH3T3 tox 2 37.2
C[C@@H]1CN([C@H](C)CO)C(=O)c2cccc(NC(=O)Nc3cccc4ccccc34)c2O[C@H]1CN(C)C(=O)Nc1ccc(C(F)(F)F)cc1	none
C[C@H](CO)N1C[C@H](C)[C@@H](CN(C)Cc2cccc(C(=O)O)c2)Oc2cc(C3=CCCC3)ccc2S1(=O)=O	none
O=C(C[C@H]1C=C[C@@H](NC(=O)C2CCOCC2)[C@H](CO)O1)NCc1ccncc1	none (no result: C diff HTS)
CCCNC(=O)N1[C@@H]2c3ccc(-c4ccccc4OC)c(=O)n3C[C@H]1[C@H](CO)[C@H]2C(=O)NCC	T cruzi growth-1 107 (no result: Pf Dd2 inh) | T cruzi growth-2 inactive | T cruzi growth-3 inactive | 3T3 cytotox inactive | NIH3T3 tox 2 inactive
C[C@H](CO)N1C[C@H](C)[C@H](CN(C)C(=O)Nc2ccc(F)cc2)Oc2ncc(C#Cc3cccc(F)c3)cc2C1=O	T cruzi growth-1 inconclusive | T cruzi growth-2 inactive | T cruzi growth-3 inactive | 3T3 cytotox 74.7 | NIH3T3 tox 2 104.5
CC=Cc1ccc2n(c1=O)C[C@@H]1[C@@H](CO)[C@H](C(=O)NCCC)[C@H]2N1C(=O)C1CCC1 (mixture of isomers)	none (no result: T cruzi growth-1)
C[C@@H]1CN([C@@H](C)CO)C(=O)CCCn2nncc2CO[C@@H]1CN(C)C(=O)NC1CCCC1	T cruzi growth-1 inconclusive | T cruzi growth-2 inactive | T cruzi growth-3 inactive | 3T3 cytotox inactive | NIH3T3 tox 2 inactive
OC[C@H]1[C@@H](c2ccc(C#Cc3ccccc3F)cc2)[C@@H]2CN(Cc3cncnc3)CCCCN12	T cruzi growth-1 96.1 | T cruzi growth-2 103.6 | T cruzi growth-3 inactive | 3T3 cytotox 47.4 | NIH3T3 tox 2 104.1
C[C@@H]1CN([C@H](C)CO)C(=O)Cc2cc(NC(=O)Nc3cccc4ccccc34)ccc2O[C@@H]1CN(C)Cc1ccc(-c2ccccc2)cc1	T cruzi growth-1 98 | T cruzi growth-2 112 | T cruzi growth-3 inactive | 3T3 cytotox inactive | NIH3T3 tox 2 inconclusive
OC[C@@H]1[C@H](c2ccc(C3=CCCC3)cc2)[C@H]2CN(Cc3cccnc3)CCCCN12	none
C[C@@H]1CN([C@H](C)CO)C(=O)c2cc(NS(=O)(=O)c3cccs3)ccc2O[C@@H](C)CCCCO[C@H]1CN(C)Cc1ccncc1	none
OC[C@@H]1[C@@H](c2ccc(C#Cc3ccccc3)cc2)[C@@H]2CN(Cc3cncnc3)CCCCN12	T cruzi growth-1 100.8 | T cruzi growth-2 98.0 | T cruzi growth-3 inactive | 3T3 cytotox inactive | NIH3T3 tox 2 103.5
CC(C)CC#Cc1cnc2c(c1)C(=O)N([C@H](C)CO)C[C@@H](C)[C@@H](CN(C)Cc1ccccc1C(=O)O)O2	none (no result: T cruzi growth-1)
COc1ccc(NC(=O)N2CCCCN3[C@H](CO)[C@@H](c4ccc(-c5ccccc5F)cc4)[C@@H]3C2)cc1	none
O=C(C[C@H]1CC[C@H]2[C@@H](COC[C@@H](O)CN2S(=O)(=O)c2cccc(Cl)c2)O1)N1CCCCC1	none
Cc1ccc(S(=O)(=O)Nc2ccc3c(c2)C(=O)N([C@H](C)CO)C[C@@H](C)[C@H](CN(C)S(C)(=O)=O)O3)cc1	none
CCC(=O)N1CCCCN2[C@@H](CO)[C@@H](c3ccc(-c4ccc(F)cc4)cc3)[C@@H]2C1	T cruzi growth-1 106.9 | T cruzi growth-2 inactive | T cruzi growth-3 inactive | 3T3 cytotox inactive | NIH3T3 tox 2 69.6
CC(C)NC(=O)N(C)C[C@@H]1Oc2ccc(NS(=O)(=O)c3ccc(Cl)cc3)cc2CC(=O)N([C@H](C)CO)C[C@H]1C	none
CN(C)C(=O)c1cccc(-c2ccc([C@H]3[C@H](CO)N4CCCCN(Cc5cccnc5)C[C@@H]34)cc2)c1	T cruzi growth-1 100.7 | T cruzi growth-2 107.3 | T cruzi growth-3 inactive | 3T3 cytotox inactive | NIH3T3 tox 2 inactive
C[C@@H]1CN([C@H](C)CO)C(=O)c2cc(NC(=O)Cc3cn(C)c4ccccc34)ccc2O[C@H]1CN(C)S(=O)(=O)c1ccc(Cl)cc1	none
COCC(=O)Nc1ccc2c(c1)OC[C@@H](C)N(C(=O)Cc1cccnc1)C[C@H](C)[C@H](OC)CN(C)C2=O	none (no result: C diff HTS)
CN1c2ccc(C3=CCCCC3)cc2[C@H]2[C@H](CCN2C(=O)C2CCC2)[C@@H]1CO	none (no result: T cruzi growth-1)
Cc1ccc(S(=O)(=O)N(C)C[C@H]2Oc3cc(C#CC4CCCC4)ccc3S(=O)(=O)N([C@@H](C)CO)C[C@@H]2C)cc1	T cruzi growth-1 121.2 | T cruzi growth-2 97.2 | T cruzi growth-3 108.8 | 3T3 cytotox inactive | NIH3T3 tox 2 43.5
COc1ccc(C#Cc2ccc3c(c2)[C@H]2[C@H](CCN2S(=O)(=O)c2ccccc2C)[C@H](CO)N3)cc1	none
C[C@@H]1CCCCO[C@H](CN(C)C(=O)Nc2ccc(F)cc2)[C@@H](C)CN([C@@H](C)CO)C(=O)c2cc(NS(=O)(=O)c3ccc(F)cc3)ccc2O1	Pf Dd2 inh inconclusive
